{"source": "the supplement of paper PMC10849652", "note": "The full data set covers some 7,900 targets. This sample favours those with a hit. About 0.6% of all pairs of compound and target were hits. Values without a mark were called inactive.", "data": [{"compound": "NCC(=O)Nc1ccc(-n2nc(C(F)(F)F)cc2-c2ccc3c(ccc4ccccc43)c2)cc1", "assay": "log2 fold change, soluble protein after heating vs DMSO (PISA); higher = thermal stabilisation; K562 cells, 10 uM, 30 min; active = over 0.2 and 3.5 SD of the protein, either way, in both replicates (recomputed)", "how_it_was_run": "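Quantification of soluble protein used TMTpro 16plex LC-MS/MS, with channel sums equalised. Samples were the supernatant after 21,000xg for 90 min of pooled aliquots from K562 cells (2×10^6 cells/mL) treated with 10 μM compound for 30 min, heated for 3 min over 48°C-58°C, and extracted in PBS with 0.5% NP-40 at 4°C. Values, from duplicates, describe thermal stability against control samples on a log2 fold-change scale.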", "values": [{"target": "SMAP (UniProt O00193)", "sequence (O00193 whole entry, looked up)": "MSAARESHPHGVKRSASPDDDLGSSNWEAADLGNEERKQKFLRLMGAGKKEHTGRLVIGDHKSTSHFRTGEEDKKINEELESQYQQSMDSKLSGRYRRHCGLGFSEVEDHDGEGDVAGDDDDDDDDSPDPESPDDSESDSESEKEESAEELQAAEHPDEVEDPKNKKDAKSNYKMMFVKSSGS", "log2 fold change": 0.013}, {"target": "TGFBR1 isoform 2 (UniProt P36897)", "log2 fold change": 0.002}, {"target": "SLC7A6OS (UniProt Q96CW6)", "log2 fold change": 0.042}, {"target": "TK1 (UniProt P04183)", "log2 fold change": 0.031}, {"target": "TACC2 (UniProt O95359)", "log2 fold change": -0.187}, {"target": "TEX30 (UniProt Q5JUR7)", "log2 fold change": -0.1}, {"target": "TATDN2 (UniProt Q93075)", "log2 fold change": -0.126}, {"target": "STK11IP (UniProt Q8N1F8)", "log2 fold change": 0.086}, {"target": "SRXN1 (UniProt Q9BYN0)", "sequence (Q9BYN0 whole entry, looked up)": "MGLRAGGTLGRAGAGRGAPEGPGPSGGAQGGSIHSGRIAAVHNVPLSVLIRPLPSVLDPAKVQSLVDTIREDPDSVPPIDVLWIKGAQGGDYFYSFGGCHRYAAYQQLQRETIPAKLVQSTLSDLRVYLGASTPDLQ", "log2 fold change": -0.021}, {"target": "SSRP1 (UniProt Q08945)", "log2 fold change": 0.003}, {"target": "STK38L (UniProt Q9Y2H1)", "sequence (Q9Y2H1 whole entry, looked up)": "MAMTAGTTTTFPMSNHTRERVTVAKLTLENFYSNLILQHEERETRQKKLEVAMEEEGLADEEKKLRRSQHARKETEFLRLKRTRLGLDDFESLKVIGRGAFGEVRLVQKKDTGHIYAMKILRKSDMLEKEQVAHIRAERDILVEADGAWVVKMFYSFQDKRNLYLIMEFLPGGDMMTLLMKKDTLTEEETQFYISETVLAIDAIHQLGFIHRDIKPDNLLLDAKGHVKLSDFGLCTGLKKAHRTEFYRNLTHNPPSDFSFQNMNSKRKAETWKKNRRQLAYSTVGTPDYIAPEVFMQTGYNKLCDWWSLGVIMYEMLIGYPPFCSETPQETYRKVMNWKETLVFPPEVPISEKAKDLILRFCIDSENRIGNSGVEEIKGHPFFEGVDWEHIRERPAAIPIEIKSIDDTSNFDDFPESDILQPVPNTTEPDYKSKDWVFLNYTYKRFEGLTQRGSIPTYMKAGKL", "log2 fold change": 0.078}, {"target": "TAF9 (UniProt Q16594)", "sequence (Q16594 whole entry, looked up)": "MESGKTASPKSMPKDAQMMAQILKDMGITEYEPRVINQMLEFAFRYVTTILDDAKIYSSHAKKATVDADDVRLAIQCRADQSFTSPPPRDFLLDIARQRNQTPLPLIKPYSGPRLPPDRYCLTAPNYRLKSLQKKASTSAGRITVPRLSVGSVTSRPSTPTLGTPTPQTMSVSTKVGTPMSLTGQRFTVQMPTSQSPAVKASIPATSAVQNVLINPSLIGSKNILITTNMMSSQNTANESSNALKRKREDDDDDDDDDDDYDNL", "log2 fold change": 0}, {"target": "SP1 (UniProt P08047)", "log2 fold change": -0.001}, {"target": "SRPRB (UniProt Q9Y5M8)", "sequence (Q9Y5M8 whole entry, looked up)": "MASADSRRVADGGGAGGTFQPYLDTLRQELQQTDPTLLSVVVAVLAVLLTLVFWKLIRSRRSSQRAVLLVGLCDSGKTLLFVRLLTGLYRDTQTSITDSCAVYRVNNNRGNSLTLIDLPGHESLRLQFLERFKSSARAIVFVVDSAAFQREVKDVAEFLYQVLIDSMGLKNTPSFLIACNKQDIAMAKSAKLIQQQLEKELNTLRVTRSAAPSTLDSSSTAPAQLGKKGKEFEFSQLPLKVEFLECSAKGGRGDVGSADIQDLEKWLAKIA", "log2 fold change": -0.038}, {"target": "SLC38A7 (UniProt Q9NVC3)", "sequence (Q9NVC3 whole entry, looked up)": "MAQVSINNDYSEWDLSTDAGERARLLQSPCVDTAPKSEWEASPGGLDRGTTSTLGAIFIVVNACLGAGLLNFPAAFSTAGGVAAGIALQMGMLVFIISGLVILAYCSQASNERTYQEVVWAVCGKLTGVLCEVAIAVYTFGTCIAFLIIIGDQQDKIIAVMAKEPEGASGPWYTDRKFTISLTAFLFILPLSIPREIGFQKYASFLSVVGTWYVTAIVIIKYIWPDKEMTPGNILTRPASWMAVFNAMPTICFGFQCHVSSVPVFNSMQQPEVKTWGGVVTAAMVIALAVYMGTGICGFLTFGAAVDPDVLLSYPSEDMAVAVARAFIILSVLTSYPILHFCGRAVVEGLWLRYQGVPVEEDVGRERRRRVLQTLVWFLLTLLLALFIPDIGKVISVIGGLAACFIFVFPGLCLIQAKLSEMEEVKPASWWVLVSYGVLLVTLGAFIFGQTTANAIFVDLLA", "log2 fold change": 0.197}, {"target": "SP100 isoform 4 (UniProt P23497)", "log2 fold change": -0.039}, {"target": "TK1 (UniProt K7ERV3)", "log2 fold change": 0.022}, {"target": "SMARCA4 (UniProt P51532)", "sequence (P51532 whole entry, looked up)": "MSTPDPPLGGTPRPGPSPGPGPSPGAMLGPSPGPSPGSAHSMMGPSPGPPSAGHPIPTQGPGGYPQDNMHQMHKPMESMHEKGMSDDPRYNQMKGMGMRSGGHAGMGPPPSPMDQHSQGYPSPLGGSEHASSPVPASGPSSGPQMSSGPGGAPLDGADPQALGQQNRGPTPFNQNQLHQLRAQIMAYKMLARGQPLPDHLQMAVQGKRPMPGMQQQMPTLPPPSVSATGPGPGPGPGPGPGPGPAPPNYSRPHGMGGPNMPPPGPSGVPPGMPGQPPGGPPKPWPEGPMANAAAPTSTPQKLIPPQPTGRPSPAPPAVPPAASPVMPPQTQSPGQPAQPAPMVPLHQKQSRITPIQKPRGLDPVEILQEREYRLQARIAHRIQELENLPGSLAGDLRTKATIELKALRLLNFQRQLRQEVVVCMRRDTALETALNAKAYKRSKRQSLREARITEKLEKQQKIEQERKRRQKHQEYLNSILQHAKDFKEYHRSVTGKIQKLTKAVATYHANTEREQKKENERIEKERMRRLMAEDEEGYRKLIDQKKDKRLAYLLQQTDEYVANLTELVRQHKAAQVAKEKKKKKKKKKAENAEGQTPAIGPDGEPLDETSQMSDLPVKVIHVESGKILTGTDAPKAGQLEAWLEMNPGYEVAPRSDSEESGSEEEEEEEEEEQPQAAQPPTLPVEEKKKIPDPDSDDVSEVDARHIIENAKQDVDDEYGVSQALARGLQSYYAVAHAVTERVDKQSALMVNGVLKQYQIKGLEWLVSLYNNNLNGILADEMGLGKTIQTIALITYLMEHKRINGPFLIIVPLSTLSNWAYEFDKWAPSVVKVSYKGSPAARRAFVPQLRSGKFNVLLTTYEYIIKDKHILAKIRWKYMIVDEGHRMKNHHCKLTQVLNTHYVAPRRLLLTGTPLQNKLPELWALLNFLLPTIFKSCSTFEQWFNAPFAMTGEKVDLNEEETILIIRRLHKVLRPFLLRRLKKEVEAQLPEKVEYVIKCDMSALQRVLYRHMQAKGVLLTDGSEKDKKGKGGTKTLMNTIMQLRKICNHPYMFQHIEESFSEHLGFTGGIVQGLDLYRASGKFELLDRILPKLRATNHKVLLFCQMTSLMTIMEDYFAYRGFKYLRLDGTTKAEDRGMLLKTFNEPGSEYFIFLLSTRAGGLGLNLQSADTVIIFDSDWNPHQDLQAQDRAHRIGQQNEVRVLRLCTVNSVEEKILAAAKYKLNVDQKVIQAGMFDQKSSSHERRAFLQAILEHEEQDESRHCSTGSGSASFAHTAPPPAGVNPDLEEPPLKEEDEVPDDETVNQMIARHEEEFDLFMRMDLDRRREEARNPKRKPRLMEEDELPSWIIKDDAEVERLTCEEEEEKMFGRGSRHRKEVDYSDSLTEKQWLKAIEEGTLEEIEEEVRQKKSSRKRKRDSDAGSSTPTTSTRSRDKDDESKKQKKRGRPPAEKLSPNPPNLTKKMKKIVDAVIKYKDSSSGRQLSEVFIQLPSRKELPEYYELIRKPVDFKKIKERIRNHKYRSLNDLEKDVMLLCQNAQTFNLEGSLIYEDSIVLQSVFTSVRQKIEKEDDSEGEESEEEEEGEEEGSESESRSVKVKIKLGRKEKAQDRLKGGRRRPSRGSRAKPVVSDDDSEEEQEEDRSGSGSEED", "log2 fold change": -0.201}, {"target": "SLC44A2 isoform 2 (UniProt Q8IWA5)", "log2 fold change": 0.05}, {"target": "TBC1D20 isoform 3 (UniProt Q96BZ9)", "sequence (Q96BZ9 whole entry, looked up)": "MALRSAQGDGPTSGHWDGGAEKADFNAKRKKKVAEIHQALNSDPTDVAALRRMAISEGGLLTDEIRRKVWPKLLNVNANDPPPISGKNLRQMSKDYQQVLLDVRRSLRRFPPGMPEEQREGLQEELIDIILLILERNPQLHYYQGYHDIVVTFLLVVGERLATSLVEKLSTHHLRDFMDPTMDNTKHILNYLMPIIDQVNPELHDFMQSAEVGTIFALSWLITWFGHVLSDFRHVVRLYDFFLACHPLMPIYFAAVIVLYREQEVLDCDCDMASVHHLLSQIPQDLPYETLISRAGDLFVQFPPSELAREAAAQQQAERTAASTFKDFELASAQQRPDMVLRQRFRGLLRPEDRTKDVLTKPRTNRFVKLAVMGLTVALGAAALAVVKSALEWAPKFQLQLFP", "log2 fold change": -0.08}, {"target": "SRSF6 (UniProt Q13247)", "sequence (Q13247 whole entry, looked up)": "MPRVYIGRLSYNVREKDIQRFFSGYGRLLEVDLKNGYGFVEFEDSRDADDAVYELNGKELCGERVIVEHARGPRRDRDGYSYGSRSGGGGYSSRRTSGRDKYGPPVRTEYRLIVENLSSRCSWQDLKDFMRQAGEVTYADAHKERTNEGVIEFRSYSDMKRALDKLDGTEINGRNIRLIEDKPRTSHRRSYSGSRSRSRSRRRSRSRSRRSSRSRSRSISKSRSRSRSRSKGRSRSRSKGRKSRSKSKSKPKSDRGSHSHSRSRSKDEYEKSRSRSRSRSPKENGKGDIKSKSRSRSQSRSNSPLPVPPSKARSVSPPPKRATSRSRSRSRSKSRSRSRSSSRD", "log2 fold change": 0.032}, {"target": "SPIRE1 (UniProt Q08AE8)", "sequence (Q08AE8 whole entry, looked up)": "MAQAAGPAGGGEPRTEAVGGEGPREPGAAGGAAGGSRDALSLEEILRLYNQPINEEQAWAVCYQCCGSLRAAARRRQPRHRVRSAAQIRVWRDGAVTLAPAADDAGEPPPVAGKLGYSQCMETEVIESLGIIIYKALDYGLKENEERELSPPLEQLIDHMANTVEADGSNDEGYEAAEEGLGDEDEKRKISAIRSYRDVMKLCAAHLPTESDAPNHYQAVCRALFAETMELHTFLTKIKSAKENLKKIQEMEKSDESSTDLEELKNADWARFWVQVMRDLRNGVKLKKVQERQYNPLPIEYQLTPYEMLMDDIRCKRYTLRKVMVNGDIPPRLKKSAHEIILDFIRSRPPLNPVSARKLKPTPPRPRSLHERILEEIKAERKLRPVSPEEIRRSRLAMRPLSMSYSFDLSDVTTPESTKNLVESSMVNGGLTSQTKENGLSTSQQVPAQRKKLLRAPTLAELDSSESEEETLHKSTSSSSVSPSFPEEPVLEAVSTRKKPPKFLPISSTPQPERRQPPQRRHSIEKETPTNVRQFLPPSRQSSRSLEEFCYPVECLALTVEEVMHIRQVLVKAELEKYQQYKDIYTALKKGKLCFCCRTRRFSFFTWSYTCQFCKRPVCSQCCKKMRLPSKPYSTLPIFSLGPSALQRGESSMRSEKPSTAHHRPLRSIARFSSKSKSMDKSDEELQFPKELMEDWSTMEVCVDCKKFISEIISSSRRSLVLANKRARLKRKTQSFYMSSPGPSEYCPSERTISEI", "log2 fold change": -0.04}, {"target": "SRC isoform 2 (UniProt P12931)", "log2 fold change": -0.088}]}]}
